From PubChem BioAssay AID1159580 (chemical genetic matrix, 2015)
Among all 5,500 compounds or so, about 2,000 (36%) were called active. Roughly 18% stayed inconclusive and do not appear here. No stated cut-off is given here; in the data, active means normalized growth mostly below about 0.91 (no sharp cut-off); inconclusive means no clear call, values can overlap the other calls; inactive means mostly above about 0.92. The list shows a part of the results.

Assay: chemical genetic growth profiling, strain panel (AID 1159580);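 further: tested at 20 µM; growth read once vehicle control cultures reached saturation at 30 °C; 1 = growth at the plate median or of vehicle wells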
Details: growth OD
[1] = S. cerevisiae deletion strains, locus YAR019C, strain CDC15, stronger effect = lower value
[2] = S. cerevisiae deletion strains, locus YBL105C, strain PKC1, stronger effect = lower value
[3] = S. cerevisiae deletion strains, locus YBR135W, strain CKS1, stronger effect = lower value
[4] = S. cerevisiae deletion strains, locus YBR136W, strain MEC1, stronger effect = lower value
[5] = S. cerevisiae deletion strains, locus YBR160W, strain CDC28, stronger effect = lower value
[6] = S. cerevisiae deletion strains, locus YDL017W, strain CDC7, stronger effect = lower value
[7] = S. cerevisiae deletion strains, locus YDL028C, strain MPS1, stronger effect = lower value
[8] = S. cerevisiae deletion strains, locus YDL101C, strain DUN1, stronger effect = lower value
[9] = S. cerevisiae deletion strains, locus YDL108W, strain KIN28, stronger effect = lower value
[10] = S. cerevisiae deletion strains, locus YDL132W, strain cdc53, stronger effect = lower value
[11] = S. cerevisiae deletion strains, locus YDL214C, strain PRR2, stronger effect = lower value
[12] = S. cerevisiae deletion strains, locus YDR052C, strain DBF4, stronger effect = lower value
[13] = S. cerevisiae deletion strains, locus YDR054C, strain cdc34, stronger effect = lower value
[14] = S. cerevisiae deletion strains, locus YDR226W, strain ADK1, stronger effect = lower value
[15] = S. cerevisiae deletion strains, locus YDR477W, strain SNF1, stronger effect = lower value
[16] = S. cerevisiae deletion strains, locus YER123W, strain YCK3, stronger effect = lower value
[17] = S. cerevisiae deletion strains, locus YER133W, strain GLC7, stronger effect = lower value
[18] = S. cerevisiae deletion strains, locus YFL009W, strain cdc4, stronger effect = lower value
[19] = S. cerevisiae deletion strains, locus YFL029C, strain CAK1, stronger effect = lower value
[20] = S. cerevisiae deletion strains, locus YFR003C, strain YPI1, stronger effect = lower value
[21] = S. cerevisiae deletion strains, locus YFR019W, strain FAB1, stronger effect = lower value
[22] = S. cerevisiae deletion strains, locus YFR028C, strain CDC14, stronger effect = lower value
[23] = S. cerevisiae deletion strains, locus YGR040W, strain KSS1, stronger effect = lower value
[24] = S. cerevisiae deletion strains, locus YGR052W, strain FMP48, stronger effect = lower value
[25] = S. cerevisiae deletion strains, locus YGR092W, strain DBF2, stronger effect = lower value
[26] = S. cerevisiae deletion strains, locus YHR030C, strain SLT2, stronger effect = lower value
[27] = S. cerevisiae deletion strains, locus YHR079C, strain IRE1, stronger effect = lower value
[28] = S. cerevisiae deletion strains, locus YHR082C, strain KSP1, stronger effect = lower value
[29] = S. cerevisiae deletion strains, locus YHR205W, strain SCH9, stronger effect = lower value
[30] = S. cerevisiae deletion strains, locus YIL147C, strain SLN1, stronger effect = lower value
[31] = S. cerevisiae deletion strains, locus YJL095W, strain BCK1, stronger effect = lower value
[32] = S. cerevisiae deletion strains, locus YJL128C, strain PBS2, stronger effect = lower value
[33] = S. cerevisiae deletion strains, locus YJL157C, strain FAR1, stronger effect = lower value
[34] = S. cerevisiae deletion strains, locus YJR016C, strain ILV3, stronger effect = lower value
[35] = S. cerevisiae deletion strains, locus YJR066W, strain TOR1 (second series), stronger effect = lower value
[36] = S. cerevisiae deletion strains, locus YJR066W, strain TOR1, stronger effect = lower value
[37] = S. cerevisiae deletion strains, locus YKL048C, strain ELM1, stronger effect = lower value
[38] = S. cerevisiae deletion strains, locus YKL067W, strain YNK1, stronger effect = lower value
[39] = S. cerevisiae deletion strains, locus YKL101W, strain HSL1, stronger effect = lower value
[40] = S. cerevisiae deletion strains, locus YKL193C, strain SDS22, stronger effect = lower value
[41] = S. cerevisiae deletion strains, locus YKL203C, strain TOR2, stronger effect = lower value
[42] = S. cerevisiae deletion strains, locus YLR113W, strain HOG1, stronger effect = lower value
[43] = S. cerevisiae deletion strains, locus YLR133W, strain CKI1, stronger effect = lower value
[44] = S. cerevisiae deletion strains, locus YLR403W, strain SFP1, stronger effect = lower value
[45] = S. cerevisiae deletion strains, locus YML070W, strain DAK1, stronger effect = lower value
[46] = S. cerevisiae deletion strains, locus YMR001C, strain CDC5, stronger effect = lower value
[47] = S. cerevisiae deletion strains, locus YMR205C, strain PFK2 (second series), stronger effect = lower value
[48] = S. cerevisiae deletion strains, locus YMR277W, strain FCP1, stronger effect = lower value
[49] = S. cerevisiae deletion strains, locus YNL006W, strain LST8, stronger effect = lower value
[50] = S. cerevisiae deletion strains, locus YNL020C, strain ARK1, stronger effect = lower value
[51] = S. cerevisiae deletion strains, locus YNL161W, strain CBK1, stronger effect = lower value
[52] = S. cerevisiae deletion strains, locus YNL183C, strain NPR1, stronger effect = lower value
[53] = S. cerevisiae deletion strains, locus YNL207W, strain RIO2, stronger effect = lower value
[54] = S. cerevisiae deletion strains, locus YNL222W, strain SSU72, stronger effect = lower value
[55] = S. cerevisiae deletion strains, locus YNL307C, strain MCK1 (second series), stronger effect = lower value
[56] = S. cerevisiae deletion strains, locus YOL078W, strain AVO1, stronger effect = lower value
[57] = S. cerevisiae deletion strains, locus YOL136C, strain PFK27, stronger effect = lower value
[58] = S. cerevisiae deletion strains, locus YOR061W, strain CKA2, stronger effect = lower value
[59] = S. cerevisiae deletion strains, locus YOR119C, strain RIO1, stronger effect = lower value
[60] = S. cerevisiae deletion strains, locus YOR231W, strain MKK1, stronger effect = lower value
[61] = S. cerevisiae deletion strains, locus YOR329C, strain SCD5, stronger effect = lower value
[62] = S. cerevisiae deletion strains, locus YPL031C, strain PHO85, stronger effect = lower value
[63] = S. cerevisiae deletion strains, locus YPL153C, strain RAD53, stronger effect = lower value
[64] = S. cerevisiae deletion strains, locus YPL204W, strain HRR25, stronger effect = lower value
[65] = S. cerevisiae deletion strains, locus YPL209C, strain IPL1, stronger effect = lower value
[66] = S. cerevisiae deletion strains, locus YPL256C, strain CLN2, stronger effect = lower value
[67] = S. cerevisiae deletion strains, locus YPR025C, strain CCL1, stronger effect = lower value
[68] = S. cerevisiae deletion strains, locus YPR106W, strain ISR1, stronger effect = lower value
[69] = S. cerevisiae deletion strains, locus YPR111W, strain DBF20, stronger effect = lower value
[70] = S. cerevisiae deletion strains, strain NNK1, stronger effect = lower value
[71] = S. cerevisiae deletion strains, strain TSCII, stronger effect = lower value

Measured: normalized growth

Cc1c(Cl)cccc1N=C1SCC(=O)N1Cc1ccco1
active: [26] 0.758 | [42] 0.809 | [66] 0.791
inactive: [1] 0.981 | [2] 0.973 | [3] 0.972 | [4] 0.981 | [5] 0.971 | [6] 0.974 | [7] 0.977 | [8] 0.979 | [9] 0.972 | [10] 0.978 | [11] 0.905 | [12] 0.986 | [13] 0.96 | [14] 0.98 | [15] 0.918 | [16] 0.884 | [17] 0.915 | [18] 0.969 | [19] 0.971 | [20] 0.969 | [21] 0.918 | [22] 0.964 | [23] 0.912 | [24] 1 | [25] 0.943 | [27] 0.888 | [28] 0.942 | [29] 0.896 | [30] 0.975 | [31] 0.823 | [32] 0.951 | [33] 0.936 | [34] 0.969 | [35] 0.903 | [36] 0.893 | [37] 0.975 | [38] 0.903 | [39] 0.923 | [40] 0.966 | [41] 0.954 | [43] 0.918 | [44] 0.918 | [45] 0.892 | [46] 0.973 | [47] 0.919 | [48] 0.969 | [49] 0.974 | [50] 0.914 | [51] 0.978 | [52] 0.849 | [53] 0.974 | [54] 0.969 | [55] 0.892 | [56] 0.978 | [57] 0.889 | [58] 0.925 | [59] 0.998 | [60] 0.885 | [61] 0.976 | [62] 0.897 | [63] 0.916 | [64] 0.89 | [65] 0.976 | [67] 0.975 | [68] 0.963 | [69] 0.954 | [70] 0.951 | [71] 0.976

O=C1CSC(=Nc2cc(Cl)cc(Cl)c2)N1Cc1cccnc1
inactive: [1] 0.997 | [2] 0.989 | [3] 0.995 | [4] 0.986 | [5] 0.992 | [6] 0.991 | [7] 0.994 | [8] 0.988 | [9] 0.97 | [10] 0.997 | [11] 0.924 | [12] 0.995 | [13] 0.983 | [14] 0.996 | [15] 0.947 | [16] 0.887 | [17] 0.927 | [18] 0.986 | [19] 0.994 | [20] 0.991 | [21] 0.944 | [22] 0.994 | [23] 0.937 | [24] 1.03 | [25] 0.947 | [26] 1.14 | [27] 1.05 | [28] 1.01 | [29] 0.958 | [30] 0.986 | [31] 1.03 | [32] 0.974 | [33] 0.931 | [34] 0.996 | [35] 0.912 | [36] 1.02 | [37] 0.974 | [38] 0.948 | [39] 0.958 | [40] 0.999 | [41] 1.02 | [42] 0.968 | [43] 0.955 | [44] 0.957 | [45] 0.918 | [46] 0.996 | [47] 0.938 | [48] 0.996 | [49] 0.994 | [50] 0.945 | [51] 0.996 | [52] 1.03 | [53] 0.993 | [54] 1 | [55] 0.952 | [56] 0.998 | [57] 0.927 | [58] 0.927 | [59] 0.981 | [60] 1.02 | [61] 0.994 | [62] 0.949 | [63] 0.923 | [64] 0.944 | [65] 0.991 | [66] 1.04 | [67] 0.992 | [68] 0.998 | [69] 0.99 | [70] 0.991 | [71] 0.997

COc1ccccc1N=C1SCC(=O)N1Cc1ccco1
inactive: S. cerevisiae deletion strains, locus YAL013W, strain DEP1, stronger effect = lower value 0.993 | S. cerevisiae deletion strains, locus YBR229C, strain ROT2, stronger effect = lower value 0.99 | [8] 0.983 | S. cerevisiae deletion strains, locus YDR150W, strain NUM1, stronger effect = lower value 0.9 | S. cerevisiae deletion strains, locus YEL061C, strain CIN8, stronger effect = lower value 0.989 | S. cerevisiae deletion strains, locus YGR078C, strain PAC10, stronger effect = lower value 0.981 | S. cerevisiae deletion strains, locus YGR229C, strain SMI1, stronger effect = lower value 1 | [26] 0.956 | S. cerevisiae deletion strains, locus YHR087W, strain rtc3, stronger effect = lower value 0.989 | S. cerevisiae deletion strains, locus YJR043C, strain POL32, stronger effect = lower value 0.977 | S. cerevisiae deletion strains, locus YJR075W, strain HOC1, stronger effect = lower value 0.978 | S. cerevisiae deletion strains, locus YKL190W, strain CNB1, stronger effect = lower value 0.997 | S. cerevisiae deletion strains, locus YLR039C, strain RIC1, stronger effect = lower value 0.989 | S. cerevisiae deletion strains, locus YLR058C, strain SHM2 (second series), stronger effect = lower value 0.99 | S. cerevisiae deletion strains, locus YLR085C, strain ARP6, stronger effect = lower value 0.968 | S. cerevisiae deletion strains, locus YLR262C, strain YPT6, stronger effect = lower value 0.998 | S. cerevisiae deletion strains, locus YML094W, strain GIM5, stronger effect = lower value 0.972 | S. cerevisiae deletion strains, locus YMR219W, strain ESC1, stronger effect = lower value 0.989 | S. cerevisiae deletion strains, locus YMR263W, strain SAP30, stronger effect = lower value 0.987 | S. cerevisiae deletion strains, locus YNL153C, strain GIM3, stronger effect = lower value 0.987 | S. cerevisiae deletion strains, locus YNL298W, strain CLA4 (second series), stronger effect = lower value 0.997 | S. cerevisiae deletion strains, locus YNL322C, strain KRE1, stronger effect = lower value 0.985 | S. cerevisiae deletion strains, locus YNR030W, strain Alg12, stronger effect = lower value 0.998 | S. cerevisiae deletion strains, locus YOL006C, strain TOP1, stronger effect = lower value 0.951 | S. cerevisiae deletion strains, locus YPL055C, strain LGE1, stronger effect = lower value 0.969 | S. cerevisiae deletion strains, locus YPL241C, strain CIN2, stronger effect = lower value 1.01 | S. cerevisiae deletion strains, locus YPR135W, strain CTF4, stronger effect = lower value 0.939 | S. cerevisiae strains, strain wild type, stronger effect = lower value 1
